# Bioassay records deposited in PubChem BioAssay by several laboratories.
# Compounds with a hit are over-represented: about 5.9% of the library has one in this group of screens.
# HSF-1 act: increases HSF-1 driven luciferase reporter signal. activation, % at 9 µM. NIH3T3-HGL HSF-1 luciferase reporter, MG132, 8 h; 100% = twice DMSO control signal. 300,000 tested, 1.7% active. AID 504408;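 active means mean replicate activation of at least 50% with a set share of replicates each reaching 50%; inconclusive means only one of those two conditions met; inactive means mean below 50% and too few replicates reaching it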;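 further: 0% = median of the neutral control wells and 100% = twice that signal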
# FXN GAA850 act: frataxin GAA850 promoter activation; HEK293 lucGAA850 FXN promoter luciferase reporter, 24 h; percent of 10 µM SAHA response; 360,000 tested, 0.56% active; activation, % at 6 µM; AID 540364;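 active means activation above the average of all compounds screened plus 3 SD, cutoff fixed separately per campaign, cut at about 7.5% in these data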;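 further: 0% = DMSO wells and 100% = 10 µM SAHA wells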
# HSF1 inhib: HSF1 inhibition | NIH3T3-HGL HSE-luciferase, MG132-induced, luminescence 8 h; active compounds read low | activity change, negative = inhibition, % at 7.5 µM (by protocol) | 300,000 tested, 0.77% active | AID 2098;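 active means more than half of replicate wells show activity change below -50%, luminescence cut by over half; inconclusive means some wells, but at most half, below -50%; inactive means no replicate well below -50%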;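 further: luciferase reports HSF-1 transcriptional activity via heat shock element; 0% = median of DMSO wells and -100% = zero luminescence signal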
# HSP90 inh: blocks HSP90-mediated luciferase refolding in reticulocyte lysate | Rabbit reticulocyte lysate, luciferase refolding luminescence, 3 h | inhibition, % at 5.6 µM | 290,000 tested, 0.91% active | AID 1789;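 active means inhibition above the screen-wide mean plus 3 SD, computed separately per campaign, cut at about 16% in these data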;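 further: 0% = DMSO wells and 100% = 60 µM geldanamycin wells; inhibitors lower the luminescence because luciferase stays unfolded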
# AHR act: activators of human aryl hydrocarbon receptor. 320,000 tested, 2.5% active. activation, % at 5 µM. P35869. AHR-responsive luciferase reporter cells, luminescence. AID 2796; in the data active means activation above about 47%;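 further: 0% = vehicle wells and 100% = reference agonist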
# DAX1 inh: inhibits human nuclear receptor DAX1. 340,000 tested, 0.99% active. HEK293 Gal4-DAX1 luciferase reporter, luminescence. inhibition, % at 6.75 µM. P51843;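 active means inhibition above the mean over all tested compounds plus 3 SD, cut at about 4.2% in these data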;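 further: 0% = DAX1-transfected cells with DMSO and 100% = empty-vector control cells with DMSO; inhibition shows as a rise in luminescence from relieved DAX1 repression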
# Numbers without * were called inactive; ? = inconclusive; nt = no result given.
SMILES,HSF-1 act,FXN GAA850 act,HSF1 inhib,HSP90 inh,AHR act,DAX1 inh
Cc1ccc(/C=N/N2C(=O)c3ccccc3NC2c2ccc(C)cc2)cc1 (stereo not given),55*,6,29,-2,50*,1
CC[C@]12c3[nH]c4cc(CCC(=O)N(C)C)ccc4c3CCN1C(=O)[C@@H](CC(=O)NC/C=C(\C)CCC=C(C)C)C[C@@H]2C(=O)N1CCN(C(=O)c2ccco2)CC1,nt,0,nt,nt,nt,1
COc1ccc(C=NNC(=O)NN=Cc2ccc(OC)c(OC)c2)cc1OC,nt,1,nt,nt,nt,5.0*
CC(=O)N1c2ccc(S(=O)(=O)NCC3CCC(C(=O)NC4CCCCC4C)CC3)cc2CC1C (stereo not given),-2,-1,1,-8,-2,0
c1csc(CNc2ncnc3ccc(-c4ccc5c(c4)OCCO5)cc23)c1,nt,1,nt,nt,13,-1
Cc1ccc(S(=O)(=O)N2CCC(C(=O)NCC(C)(C)N3CCOCC3)CC2)c(C)c1,nt,1,nt,nt,0,0
CNC(=O)c1c(NC(=O)CCS(=O)(=O)c2ccc(Cl)cc2)sc2c1CCN(C(=O)OC)C2,4,0,0,nt,0,0
C=CCSC1=N/C(=C/c2ccsc2)C(=O)N1c1ccccc1,-1,3,-9,-2,8,5.0*
Cc1c(N(C)C(=O)COc2ccc3ccccc3c2)c(=O)n(-c2ccccc2)n1C,-19,-1,-8,2,4,-1
COc1cc(/C=C/C(=O)O)ccc1OS(=O)(=O)c1c(C)cc(C)cc1C,nt,-2,nt,nt,-1,-1
Brc1ccccc1-c1nnc(SCc2nc3ccccc3s2)o1,54*,5,11,-1,39,1
Cc1ccc(OC(=O)c2sc(Cl)nc2C)cc1C,-4,0,-2,-5,2,4.3*
CCN(CC)C(=O)CSc1nc2c(sc(=S)n2-c2ccccc2)c(=O)n1Cc1ccco1,67*,2,43,-2,-1,-1
CC12CC(c3ccccc3O1)C(C(=O)NCc1ccccc1)C(=O)N2 (stereo not given),-76,0,-71*,-1,-4,0
CSc1nnc(CCNC(=O)OC(C)(C)C)o1,-12,0,-6,1,0,4.5*
Cc1cc(C)nc(SCC(=O)c2c(N)n(C)c(=O)n(C)c2=O)n1,-6,3,1,-6,50*,1
CN1CCN(C(=O)/C(=C/c2cccnc2)NC(=O)c2cccc(Br)c2)CC1,72*,2,42,6,5,0
CCOc1ccccc1NC(=O)c1cc(C(=O)Nc2ccccc2OCC)cc(N2C(=O)CCC2=O)c1,6,0,-2,0,9,-1
C=CCNC(=O)C1(S(=O)(=O)c2ccccc2)CC=CC1,-8,1,0,-1,0,5.2*
CCOc1cccc(C(=O)Nc2cccc(C(=O)NCC(C)C)c2)c1,3,0,-3,-4,71*,-2
O=C(Nc1ccc2c(c1)OCCO2)c1ccc(Br)cc1,44,4,19,8,-4,2
COc1ccc(O)c(/C=N/NC(=O)CCC(=O)Nc2cccc(C)c2)c1,-11,0,2,-2,10,0
N/C(=N\OC(=O)COc1ccc(Cl)cc1Cl)c1ccncc1,nt,3,nt,1,nt,6.2*
CC(=O)Nc1ccc(N/C=C/C(=O)c2ccco2)cc1,5,4,2,-3,2,2
CSc1nc(-c2ccccc2)nc(N2CCOCC2)c1C(C)=O,8,3,3,5,69*,2
SMILES,HSF-1 act,FXN GAA850 act,HSF1 inhib,HSP90 inh,AHR act,DAX1 inh
O=C(Nc1ccc(CN2CCOCC2)cc1)c1ccc(-c2cccc(Cl)c2)o1,22,-6,4,-2,-4,-4
N#Cc1c(F)cccc1NCCCn1ccnc1,11,0,-4,nt,24,4.6*
C=CCSC1=Nc2sccc2C2=NC(=O)CN12,-81,5,-75*,-2,18,-1
N#Cc1c(-c2ccccc2)cc(-c2ccccc2)nc1SCCC(=O)O,1,1,-8,-3,0,1
O=C(NN=Cc1c(O)ccc2ccccc12)c1ccncc1,nt,-10,nt,nt,nt,-5
COc1ccc(NC(=O)c2sc(SCc3ccccc3)nc2N)cc1,-10,0,-13,-1,48*,0
O=S(=O)(c1ccc(F)c(F)c1)N1CCCCCCC1,nt,2,nt,nt,nt,1
Cc1ccc(NC(=O)c2cc(-c3ccco3)on2)cc1C,55*,6,39,0,-5,2
O=C(CSc1nnc(-c2cccs2)n1-c1cccc(Cl)c1)c1cccc2c1OCCO2,46,0,6,-1,0,6.1*
Cc1[nH]c2ccccc2c1Cc1n[nH]c(=S)o1,-7,-2,-6,-1,0,4.7*
Cc1nc(N)sc1-c1csc(Nc2ccccn2)n1,-11,2,-16,5,nt,3
COc1ccc(-c2nn(-c3ccccc3)cc2/C=N/NC(=S)NC(C)C)cc1OC,23,1,10,-5,55*,-2
C=C(C)COc1ccc2c(CC)cc(=O)oc2c1,3,-1,-10,-1,-5,0
CCOC(=O)c1ccc(OS(=O)(=O)c2ccccc2)c(OC)c1,63*,5,25,-3,2,1
O=S(=O)(c1ccccc1)N1CCN(Cc2c(O)ccc3ccccc23)CC1,nt,-1,nt,nt,27,1
CCc1nccn1C(=O)c1cnn2c(C(F)F)cc(-c3ccccc3)nc12,-91,nt,-88*,0,0,nt
CCNC(=O)c1c(NC(=O)c2cc(-c3cc(C)cc(C)c3O)n[nH]2)sc2c1CCCC2,nt,1,nt,nt,nt,0
O=C(OCn1ncc(Br)c(Br)c1=O)c1c(F)cccc1F,-96,nt,-95*,3,14,nt
Cc1cccc(N/C=C/C(=O)c2ccc(Cl)cc2)c1,29,4,12,-1,-4,4.7*
CCOC(=O)C1=C(C)OC2(O)c3ccccc3C(=O)C12O (stereo not given),21,2,10,4,-1,nt
Cc1c(C(=O)N2CCN(c3ccc([N+](=O)[O-])cc3)CC2)oc2ccccc12,nt,2,nt,nt,8,-1
N#Cc1ccc(NC(=O)COC(=O)c2cccc(S(=O)(=O)N3CCCC3)c2)cc1,nt,-2,nt,nt,nt,-1
COc1ccc(CNC(=O)C(C)Sc2ccc(S(=O)(=O)N3CCOCC3)cn2)cc1 (stereo not given),nt,0,nt,nt,nt,1
CCOc1cc(C(=O)NCC(=O)N2CCC3(CC2)NCCc2[nH]cnc23)cc(OCC)c1OCC,11,-1,-7,0,0,1
Fc1ccc(Nc2nc3ccccc3s2)cc1,26,5,17,-5,7,3
